PubChem BioAssay (NCI)
Compounds without any hit were thinned out: in the full panel of roughly 83,000, 20% have a hit.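 For each line, cells grew in 96-well plates with the test compound present at a single concentration for 48 hours.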 Unmarked numbers belong to inactive results. The source made the active and inactive calls. The calls were made as follows: active = growth percent below 10; inactive = the rest.

Experiments:
Assay in all cases: NCI-60 one-dose screen, 48 h (100 = growth as untreated, 0 = no growth, -100 = all killed)
Details in all cases: 10 µM unless noted
[1] = test system: DU-145 prostate
[2] = test system: K-562 leukemia
[3] = test system: MALME-3M melanoma
[4] = test system: MDA-MB-231 breast
[5] = test system: RXF 393 renal
[6] = test system: SF-268 CNS
[7] = test system: SF-295 CNS
[8] = test system: SF-539 CNS
[9] = test system: UACC-257 melanoma
[10] = test system: M14 melanoma
[11] = test system: HCT-15 colon
[12] = test system: HT29 colon
[13] = test system: SNB-75 CNS
[14] = test system: U251 CNS
[15] = test system: PC-3 prostate
[16] = test system: SK-MEL-5 melanoma
[17] = test system: UACC-62 melanoma
[18] = test system: LOX IMVI melanoma
[19] = test system: SK-MEL-28 melanoma
[20] = test system: SNB-19 CNS

Compound	growth [1]	growth [2]	growth [3]	growth [4]	growth [5]	growth [6]	growth [7]	growth [8]	growth [9]	growth [10]	growth [11]	growth [12]	growth [13]	growth [14]	growth [15]	growth [16]	growth [17]	growth [18]	growth [19]	growth [20]
Cn1cc(-c2noc(-c3cn(C)c4ncccc34)n2)c2cc(Cl)ccc21	103%	87.4%	90.7%	70.4%	121%	82.9%	99.2%	56.6%	103%	91.6%	92.8%	83.1%	101%	95.6%	89.3%	94.7%	93.1%	93.4%	93%	–
COc1ccc(-c2cc(-c3ccc(Cl)cc3)nc(NCCCCNc3ccnc4cc(Cl)ccc34)n2)cc1	98.8%	0.414% (active)	-18% (active)	73.4%	26.5%	86.5%	83.8%	64.8%	3.17% (active)	34.6%	0.532% (active)	4.81% (active)	99.5%	70.9%	54.8%	26.8%	84.8%	-78.3% (active)	-7.9% (active)	–
C[C@H]1[C@H](C)CC[C@]2(COC(=O)CCC(=O)O)CC[C@]3(C)C(=CC[C@@H]4[C@@]5(C)CCCNC(C)(C)[C@@H]5CC[C@]43C)[C@H]12	79.8% [100 µM]	48.9% [100 µM]	77.1% [100 µM]	45.1% [100 µM]	53% [100 µM]	62.5% [100 µM]	59.1% [100 µM]	50.9% [100 µM]	78.5% [100 µM]	92% [100 µM]	65.9% [100 µM]	52.2% [100 µM]	-2.3% [100 µM] (active)	–	32.7% [100 µM]	46.2% [100 µM]	56.3% [100 µM]	70.5% [100 µM]	82.2% [100 µM]	–
CCN(CC)CCSC(=O)C(O)(c1ccccc1)C1CCCC1 (stereo unspecified)	95.6%	96.4%	116%	97.9%	82.1%	91.3%	113%	110%	83.2%	128%	98.6%	114%	95.2%	108%	96.9%	117%	86.9%	90.3%	87%	–
N=C(N)c1ccc(-c2ccc(-c3ccc(-c4cccs4)s3)s2)cc1F	107%	15.9%	102%	91.2%	90.3%	98.8%	97.5%	94.7%	102%	99.4%	84.5%	72.6%	84.8%	101%	92.6%	96.7%	97.2%	95.9%	101%	–
CCN(CC)c1ccc2cc(C(Nc3ccc(C)cc3)c3nnnn3C(C)(C)C)c(=O)oc2c1 (stereo unspecified)	105%	87.5%	105%	84.5%	87.3%	92.6%	102%	103%	104%	103%	98.3%	94.8%	77.6%	89.2%	73.7%	83.4%	71.7%	94.8%	106%	–
CCN(CCNc1ccc(C)c2sc3cc(Cl)ccc3c(=O)c12)CC(C)O (stereo unspecified)	82.5%	3.01% (active)	82.1%	-11.8% (active)	-39.2% (active)	82.8%	97.3%	59.4%	-61.1% (active)	-50.5% (active)	-42.8% (active)	-28.5% (active)	–	18%	48.5%	-98.1% (active)	-70.3% (active)	-83.4% (active)	-64.5% (active)	58.5%
C=C(C)[C@@H]1CC[C@]2(C(=O)O)CC[C@]3(C)[C@H](CC[C@@H]4[C@@]5(C)C/C(=C/c6ccco6)C(=O)C(C)(C)[C@@H]5CC[C@]43C)[C@@H]12	-35% [100 µM] (active)	8.08% [100 µM] (active)	-82.3% [100 µM] (active)	-60.8% [100 µM] (active)	-98.2% [100 µM] (active)	-41.5% [100 µM] (active)	-82.8% [100 µM] (active)	-77.8% [100 µM] (active)	-64.1% [100 µM] (active)	-62.6% [100 µM] (active)	-65.6% [100 µM] (active)	-56.2% [100 µM] (active)	-70.3% [100 µM] (active)	-58.6% [100 µM] (active)	-49.3% [100 µM] (active)	-73.5% [100 µM] (active)	-97.6% [100 µM] (active)	-60.6% [100 µM] (active)	-64.7% [100 µM] (active)	–
